Data: the supplement of paper PMC3842684

Assays:
[1] = tested on: P. falciparum NF54-pfs16-GFP early (I-III) stage gametocytes; assay: relative % inhibition of viable gametocyte number; higher = more gametocytocidal; conditions: stage: early (I-III) gametocyte, incubation 72 h
In short: (§1)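 In 384-well poly-D-lysine imaging plates, NF54 pfs16-GFP gametocytes (magnet-isolated, early I/IIa on day 2 or late on day 8; 10% parasitaemia, 0.1% haematocrit) received compound in duplicate at 5 or 0.5 µM. Plates stood 72 h at 37°C in 5% CO2 and 5% O2, then overnight with MitoTracker Red before confocal imaging, where elongated GFP objects with MitoTracker signal above cut-off counted as viable. Relative inhibition was calculated against vehicle and positive-control wells on the same plate.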

[2] = tested on: P. falciparum NF54-pfs16-GFP late (IV-V) stage gametocytes; assay: as above; conditions: stage: late (IV-V) gametocyte, incubation 72 h
In short: as §1

SMILES | relative % inhibition ([1]; 0.5 µM) [%] | relative % inhibition ([1]; 5 µM) [%] | relative % inhibition ([2]; 0.5 µM) [%] | relative % inhibition ([2]; 5 µM) [%]
CCN(CC)c1cc(C)c2cc(NC(=O)c3cccc(OC)c3)ccc2n1 | 15.1 | 16.1 | -0.167 | 86.7
CCOc1c(Cl)cc(CNCC(O)c2ccccc2)cc1OC (stereo not drawn) | -19.6 | 13.9 | 36.5 | 57.1
COc1ccc(NC(=O)C2c3ccccc3C(=O)N(CC(C)C)C2c2cccs2)cc1 (stereo not drawn) | 52.4 | 102 | 25.7 | 52.6
CCC(c1ccccc1)c1nn2c(-c3cccs3)nnc2s1 (stereo not drawn) | -3.13 | -13.5 | 8.5 | 12.4
Nc1ccn(C2O[C@H](CO)[C@@H](O)[C@H]2O)c(=O)n1 (stereo partly drawn) | -12.7 | 9.7 | 8.91 | -10.9
OC(CNC1CCCC1)Cn1c2ccccc2c2ccccc21 (stereo not drawn) | 15.6 | 91.7 | 24.2 | 66
COc1cc(C(=O)ON=C(N)Cc2cccc3ccccc23)cc(OC)c1OC | -8.44 | 74.1 | 2 | 82.3
CC1CCN(Cc2c(O)ccc3cc(-c4nc5ccccc5s4)c(=O)oc23)CC1 | 2.97 | 94.7 | 18.2 | 18.4
O=C(NC1CCN(Cc2ccccc2)CC1)c1cc(C(=O)NC2CCN(Cc3ccccc3)CC2)cc(C(=O)NC2CCN(Cc3ccccc3)CC2)c1 | 20.3 | 82 | 0.475 | 31.9
Cc1ccc(S(=O)(=O)c2c(COC(=O)c3cccc(C)c3)c(-c3ccccc3)nn2C)cc1 | -3.57 | 37.5 | 18.5 | 20.4
OC(CNCc1ccccc1)Cn1c2ccccc2c2ccccc21 (stereo not drawn) | 0.736 | 89.9 | 21.5 | 84.7
CN1CCN(c2nc(Nc3ccc(O)cc3)nc3ccccc23)CC1 | -17.7 | -9.15 | -10.7 | -15.5
Cc1sc2ncnc(Sc3nc4ccccc4[nH]3)c2c1C | 89.7 | 91.1 | 30.6 | 94.5
Cc1nc2ccccc2c(O)c1CC=C(Cl)Cl | 4.23 | 3.33 | 33.4 | 49.4
C=CCc1c(C)nc2ccccc2c1O | 5.51 | 13.3 | 36.3 | 53.7
O=C(CSc1ccc2nnc(-c3cccc(F)c3)n2n1)Nc1ccc2c(c1)OCO2 | 10.3 | 1.63 | 19 | 32.1
OC(CNC1CCCCC1)Cn1c2ccccc2c2ccccc21 (stereo not drawn) | 14.8 | 66 | 49.9 | 104
COc1ccc(-c2cn3c(C(=O)Nc4ccccc4Cl)c(-c4ccccc4)c4c3n2CCCC4)cc1 | 10.5 | 30.9 | 4.28 | 22.5
CCN(CC)CCn1c(=N)n(CC(O)c2ccc(Cl)c(Cl)c2)c2ccccc21 (stereo not drawn) | 32.2 | 61.8 | 19.3 | 89.4
COc1cccc(C=Cc2nc(=O)c3ccccc3o2)c1OC | -6.76 | -17.9 | 50.6 | 94
Cc1cc(C)c2nc(N3CCC(C(=O)NCCCN4CCC(N5CCCCC5)CC4)CC3)sc2c1 | 8.57 | 90.7 | -24.9 | 44.2
O=C(Nc1cccc(-c2nc3ccccc3[nH]2)c1)c1cccc(NC(=O)c2ccco2)c1 | 12.9 | 20.8 | -1.52 | 0.95
